Measured values: PubChem BioAssay AID588382 (National Center for Advancing Translational Sciences (NCATS), 2011)
Screen size: about 1,300 compounds; about 150 (12%) were called active. Inconclusive results (about 30%) are left out. The call rests on the fitted dose curve; in most records, active means well fitted cell-killing curve with a large enough effect; inconclusive means small, poorly fitted or top-dose-only effect, or effect the other way; inactive means flat fitted curve, though single readings scatter. What follows is part of a selection rich in actives, with near analogues and random picks from the rest. A call without a number means that no potency is given here.

Experiment: qHTS of small molecules that selectively kill Giardia lamblia: Hit Validation in HepG2 cytotox;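 further: compound exposure lasted overnight at 37 deg C; nearly all actives have a fitted effect of over 55% in size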
Conditions: cell viability; Potency: HepG2 cytotoxicity; series mostly up to 38.3 µM
How it was run: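 HepG2 cells seeded and incubated overnight at 37 deg C, then 23 nL compound added by pintool and incubated overnight at 37 deg C. Viability read as ATP luminescence with ATPLite after 15 min at room temperature.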
Potency means the concentration at half of the fitted maximal effect.

Compound	Potency
CC(=NN1CC(=O)NC1=O)c1ccc([N+](=O)[O-])o1	inactive
O=C(COc1cccnc1[N+](=O)[O-])Nc1cccc(S(=O)(=O)N2CCCCC2)c1	inactive
CCOC(=O)C1=C(C)N=c2s/c(=C/c3cccc([N+](=O)[O-])c3O)c(=O)n2C1c1ccc(OC)cc1OC (centres undefined)	inactive
O=C(Nc1ccccc1O)c1ccc([N+](=O)[O-])cc1	inactive
CCOC(=O)c1cc([N+](=O)[O-])sc1NC(=O)CC	inactive
CC1CCc2c(sc(NC(=O)CCCn3cnc([N+](=O)[O-])n3)c2C(N)=O)C1 (centres undefined)	inactive
O=C(Nc1ccccc1N1CCOCC1)c1ccc([N+](=O)[O-])o1	inactive
Cc1ccc(C2=NCCn3c2c2ccc([N+](=O)[O-])cc2[n+]3[O-])cc1	inactive
COCCNC(=O)/C(C#N)=C/c1ccc(O)c([N+](=O)[O-])c1	inactive
O=C1N=C(N2CCCCC2)S/C1=C\c1ccc(Br)cc1	inactive
CCN(CC)CCOC(=O)c1ccc(N/C=C(/C#N)c2nc(-c3cc4ccccc4oc3=O)cs2)cc1	inactive
COc1ccc(NC(C)C(=O)N/N=C/c2ccc([N+](=O)[O-])s2)cc1 (centres undefined)	inactive
C/C(=N/NC(=O)C(O)(c1ccccc1)c1ccccc1)c1ccc([N+](=O)[O-])o1	inactive
Cc1cc(Nc2ccccc2)c2c([N+](=O)[O-])cc(C)c(C)c2n1	inactive
COc1ccc(-c2ncn(CCC#N)c2[N+](=O)[O-])cc1	inactive
COc1cc2c(cc1OC)-c1c(OC)c(OC)cc3ccnc(c13)C2=O	inactive
O=C(Nc1ccc(S(=O)(=O)N2CCOCC2)cc1)c1ccc([N+](=O)[O-])o1	13.1 µM (active)

Compound	Potency
Cc1ccc(CNC(=O)CSc2ccsc2[N+](=O)[O-])cc1	inactive
O=[N+]([O-])c1nn(-c2ccc3c(c2)OCCO3)n(O)c1=NCCC1=CCCCC1	inactive
Cc1nc2ccccn2c1C(=O)N/N=C/c1ccc([N+](=O)[O-])o1	14.7 µM (active)
CCn1nc(-c2ccc(C)cc2)nc2c(=O)n(C)c(=O)nc1-2	5.21 µM (active)
Cc1ccc(CN=c2c([N+](=O)[O-])nn(-c3ccc(Cl)cc3)n2O)cc1	inactive
O=C(CCN1C(=O)c2ccccc2C1=O)NCc1ccc(F)cc1	inactive
O=C(CSc1ccsc1[N+](=O)[O-])N1CCN(c2ccccn2)CC1	inactive
O=C(CNc1cccc([N+](=O)[O-])c1)N/N=C/c1ccc([N+](=O)[O-])o1	inactive
O=[N+]([O-])c1ccc(CN2CCN(c3ccc(Cl)cc3)CC2)o1	inactive
CC(NC(=O)COc1cccnc1[N+](=O)[O-])c1ccc(Cl)cc1 (centres undefined)	inactive
O=C(c1ccc([N+](=O)[O-])o1)N1CCc2ccccc21	inactive
COc1nn(C(C)C(=O)N2N=C(C(F)F)CC2(O)C(F)F)cc1[N+](=O)[O-] (centres undefined)	inactive
CCOc1cc(C=O)ccc1OCCn1c([N+](=O)[O-])cnc1C	inactive
CC(=O)CSc1ccc(-c2nc3ccccc3[nH]2)cn1	14.7 µM (active)
Cc1c[nH]c(=O)c([N+](=O)[O-])c1	inactive
O=C(COc1cccnc1[N+](=O)[O-])Nc1cc(Cl)ccc1Cl	inactive
O=c1c2ccccc2nc(/C=C/c2ccc([N+](=O)[O-])o2)n1CCCO	3.69 µM (active)
